This note sets out measurements from PubChem BioAssay (NCI).

Common to all, as to assay: NCI-60 one-dose screen, 48 h (100 = growth as untreated, 0 = no growth, -100 = all killed)
Holding throughout (conditions): 10 µM unless noted

Test [1] deals with SR leukemia.
The test system of test [2] is RPMI-8226 leukemia.
In test [3] the test system is OVCAR-8 ovarian.
Test [4] relates to OVCAR-5 ovarian.
Test [5] deals with OVCAR-4 ovarian.
Test [6] concerns SK-OV-3 ovarian.
Test [7] has as its system IGROV1 ovarian.
Test [8] has as its system OVCAR-3 ovarian.
The subject of test [9] is HS 578T breast.
For test [10], the system named is NCI/ADR-RES ovarian.
Test [11] concerns T-47D breast.
The test system of test [12] is BT-549 breast.
For test [13], the system named is MDA-MB-435 melanoma.
The test system of test [14] is SW-620 colon.
For test [15], the system named is MCF7 breast.
Test [16] relates to HCT-116 colon.
The subject of test [17] is HCC-2998 colon.
For test [18], the system named is KM12 colon.
For test [19], the system named is MDA-MB-468 breast.

This is part of a sample that, as a whole, favours compounds with a hit. Of some 83,000 tested, about 20% had one in any assay.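 Assay: single dose, 48 h. Readout: percent growth (0 = no net growth; negative = cell death). Active: <10.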 Values without a mark were called inactive. The source made the active and inactive calls.

Turning to `Cc1ccc(S(=O)(=O)c2nc(S(=O)(=O)c3ccc(C)cc3)c(N3CCN(C)CC3)s2)cc1`, the growth in test [1] was 16.1%; in test [2] it was 52.2%; in test [3], 48%; in [4] it was 94.1%; in test [5], 62.5%; in test [6] it was 124%. Besides, the growth is 77.1% in test [7]; 46.1% in test [8]; 81.1% in [9]; 44.4% in test [10]; 38% in test [11]; 43.4% in [12]. The growth is 8.29% (active) in test [13]; 36.1% in test [14]; 43.1% in test [15]; 46.9% in test [16]; 107% in [17]; 76.4% in test [18]. Further, in test [19], the growth was -15% (active).

`COc1cc(C2CC(c3cc(OC)c(OC)c(OC)c3)=NN2C(C)=O)ccc1OCc1ccc(F)cc1` (stereo not given): the growth was 39.7% in [1]; 36.6% in test [2]; 61.9% in test [3]; 57.8% in test [4]; 42.1% in test [5]; 80.1% in [6]. Besides, the growth was 45.8% in [7]; 70.3% in test [8]; 58.8% in test [9]; 60.6% in [10]; 24.8% in test [11]; 44.9% in test [12]. The growth was 62.5% in test [13]; 58.5% in test [14]; 34.7% in [15]; 31.5% in test [16]; 86% in [17]; 57.1% in [18]. Further, the growth in test [19] was 47.1%.

As to `Cc1cc(=O)oc2cc(OCCCOc3ccc(/C=C/C(=O)Nc4ccccc4N)cc3)ccc12`, the growth was 21.4% in [1]; 0.19% (active) in test [2]; 44.2% in test [3]; 37.5% in test [4]; 40.9% in [5]; 7.97% (active) in [6]. The growth in [7] was 39.4%; in test [8], 5.72% (active); in test [9] it was 48.3%; in test [10], 21.3%; in test [11] it was 9.28% (active); in test [12], -59.7% (active). For the same compound, the growth in test [13] is 38.3%; in test [14] it was 26.8%; in [15], 4.44% (active); in [16], 17.2%; in test [17], 27.3%; in test [18], 12.6%. For the same compound, in [19], the growth was -48.1% (active).

With `Cn1cc(-c2nc(N)nnc2-c2c[nH]c3ccc(F)cc23)c2cccnc21`, the growth is 17.8% in test [1]; 44.7% in test [2]; 50.3% in test [3]; 80.2% in [4]; 70.7% in test [5]; 41.3% in test [6]. Also, the growth in test [7] is 22.3%; in test [8], 60.7%; in [9] it was 15.1%; in [10] it was 52.1%; in [11], 19.4%; in test [12], 38%. Further, the growth in test [13] is 49.6%; in test [14], 46.7%; in [15] it was 21.2%; in test [16], 43.2%; in test [17], 72.8%; in test [18] it was 60.9%. The growth in [19] is 7.74% (active).

For `CC(C)c1sc(NC(=O)c2cc(NC(=O)c3cc(NC(=O)c4nccn4C)cn3C)cn2C)nc1C(=O)NCCCN(C)C`, the growth was 17.5% in [1]; 104% in test [2]; 81.2% in [3]; 105% in [4]; 75.3% in test [5]; 60% in [6]. The growth is 82.5% in test [7]; 70.9% in test [8]; 90.3% in [9]; 111% in test [10]; 75.8% in test [11]; 57.7% in [12]. For the same compound, the growth in [13] was 70.9%; in test [14] it was 66.6%; in test [15], 69.7%; in test [16], 44.2%; in test [17], 84.3%; in test [18], 111%. For the same compound, the growth in test [19] is 65.3%.

Regarding `Cc1ccccc1[C@H]1C(C(=O)c2ccc(Cl)cc2)C2(N[C@@H]1c1ccccc1)C(=O)Nc1ccc(Cl)cc12` (stereo not given in full), the growth in test [1] was -23.6% (active); in test [2], -11.8% (active); in test [3] it was -69.2% (active); in test [4], -55.8% (active); in [5], 11.2%; in [6], 1.06% (active). The growth is 2.05% (active) in [7]; -52.4% (active) in test [8]; 6.9% (active) in [9]; -65.7% (active) in [10]; 13% in [11]; -29.4% (active) in [12]. The growth in [13] is -35.4% (active); in test [14], -9.32% (active); in [15], -22.3% (active); in test [16] it was -84.6% (active); in test [17], -54.2% (active); in [18], -24.3% (active).

`COc1ccc(N2N=C(c3ccc4c(c3)OCO4)CC2c2cccc(NC(=O)CCNS(=O)(=O)c3ccc(Cl)cc3)c2)cc1` (stereo not given): the growth in test [1] was 3.71% (active); in test [2] it was 23.2%; in test [3], 49.1%; in [4], 68.4%; in test [5], 51.6%; in test [6], 46.1%. For the same compound, the growth in [7] was 61.1%; in [8], 61.8%; in test [9], 13.4%; in test [10], 71.3%; in test [11], 28.9%; in [12] it was 34.5%. Moreover, the growth in test [13] is 41.1%; in test [14], 55.8%; in test [15], 8.85% (active); in [16] it was 26.9%; in [17], 8.63% (active); in test [18], 21.2%. Also, the growth in [19] is 10.1%.

On to `Brc1ccc(-c2n(Cc3ccc4ccccc4c3)c(-c3ccccc3)c(-c3ccccc3)[n+]2Cc2ccc3ccccc3c2)cc1`, for which the growth in test [1] is -36.8% (active); in test [2] it was -38% (active); in test [3], -77.4% (active); in test [4], -100% (active); in test [5], -83.3% (active); in test [6] it was -96.7% (active). Also, the growth in test [7] was -81.7% (active); in test [8], -79% (active); in test [9], -46.3% (active); in [10], -78.2% (active); in [11] it was -76.7% (active); in test [12], -96.7% (active). Besides, the growth is -91% (active) in test [13]; -86% (active) in test [14]; -69.8% (active) in test [15]; -97.9% (active) in test [16]; -88.9% (active) in [17]; -93.4% (active) in [18].
